Reference: PubChem BioAssay AID1002 (National Center for Advancing Translational Sciences (NCATS), 2008)
Activity calls are given as the source filed them.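 The calls were made as follows: active = compound given an inhibitor call from its dose-response curve against AmpC beta-lactamase with detergent added; inactive = the rest.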

Biological target: Beta-lactamase (Escherichia coli (strain K12)) (UniProt P00811)
Experiment: Confirmation Concentration-Response Assay for Inhibitors of AmpC Beta-Lactamase (assay with detergent)
Details: purified AmpC, nitrocefin absorbance 480 nm, 0.01% Triton
Method: NIH Molecular Libraries Screening Centers Network [MLSCN] NIH Chemical Genomics Center [NCGC] MLSCN Grant: MH079825-01 Assay Provider: Shoichet, Brian K. This aggregation profiling approach exploits the sensitivity of aggregate formation to detergent. Inhibition of b-lactamase is measured in the presence and absence of 0.01% Triton X-100 (Feng 2007). This particular assay is a confirmation of previous qHTS (Inglese, 2006), Pubchem AID 584, assay with presence of 0.01% Triton X-100. For a related assay without detergent, see AID 585. Compounds that inhibit only in the absence of detergent are considered likely promiscuous aggregators. In this confirmation assay, AmpC activity was measured by following the absorbance at 480 nm. Nitrocefin is a chromogenic substrate: while nitrocefin is yellow (lmax 390 nm), the product of its hydrolysis is red (lmax 486 nm, 17,000 M-1). AmpC beta-lactamase was provided by Prof Brian Shoichet's lab, UCSF.
Buffer: 1. 20 mM phosphate buffer, pH 7.0, 0.01 % Triton X-100 2. Reagents/Controls. 3. Buffer in row 32 as negative control (no enzyme). 4. 3 nM AmpC final concentration in rows 1-31. Assay Steps: Six uL of reagents were dispensed to 1536-well Greiner black clear bottom plates. Compounds (23 nL) were transferred via Kalypsys PinTool. The plates were incubated for 15 min at room temperature, and then 2 uL of 800 uM solution of nitrocefin was added to start the reaction. The plates were immediately transferred to and read every 20 seconds for 3 minutes on ViewLux (Perkin-Elmer) High-throughput CCD imager using 480 nm absorbance protocol.

Chain of Beta-lactamase (Escherichia coli (strain K12)) (P00811 whole entry, looked up): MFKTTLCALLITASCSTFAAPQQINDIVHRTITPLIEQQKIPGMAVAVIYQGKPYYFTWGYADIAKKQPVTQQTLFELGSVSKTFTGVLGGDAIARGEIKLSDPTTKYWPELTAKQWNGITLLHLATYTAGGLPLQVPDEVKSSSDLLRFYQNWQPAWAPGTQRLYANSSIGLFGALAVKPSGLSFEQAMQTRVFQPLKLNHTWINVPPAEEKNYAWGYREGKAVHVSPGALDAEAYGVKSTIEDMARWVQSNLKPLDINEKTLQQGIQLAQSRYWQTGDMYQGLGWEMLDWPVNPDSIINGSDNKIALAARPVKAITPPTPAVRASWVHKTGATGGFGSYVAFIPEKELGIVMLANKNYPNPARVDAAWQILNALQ

Potency, active:
CC(C)[C@H](NC(=O)OC(C)(C)C)c1nnc(S(=O)(=O)Cc2c(F)cccc2Cl)o1 1.8 µM
CC(C)(C)OC(=O)NCCc1nnc(S(=O)(=O)Cc2ccc(Cl)cc2Cl)o1 0.066 µM
COC(=O)CS(=O)(=O)c1nnc([C@H](Cc2ccccc2)NC(=O)OC(C)(C)C)o1 9.4 µM
Cc1ccccc1CS(=O)(=O)c1nnc([C@H](CC(C)C)NC(=O)OC(C)(C)C)o1 11 µM
CC(C)C[C@H](N)c1nnc(S(=O)(=O)Cc2cccc(F)c2)o1 8.6 µM
CC(C)(C)OC(=O)N[C@@H](Cc1ccccc1)c1nnc(S(=O)(=O)Cc2ccccc2)o1 16 µM
CC[C@@H](C)[C@H](NC(=O)OC(C)(C)C)c1nnc(S(=O)(=O)Cc2cc(C)ccc2C)o1 10 µM
CC(C)(C)OC(=O)N[C@@H](Cc1ccccc1)c1nnc(S(=O)(=O)Cc2cccc(F)c2)o1 15 µM
CCC(C)[C@@H](NC(=O)OC(C)(C)C)c1nnc(S(=O)(=O)Cc2cccc(C)c2)o1 (some centres undefined) 10 µM
